In all, about 140,000 compounds went through this assay and about 860 (0.61%) were called active. This is one part of a sample in which actives are shown more often than they occur. Values without a mark were called inactive. No stated cut-off is given here; in the data, active means inhibition above about 25%; inactive means the rest.

The assay deals with E3 ubiquitin-protein ligase RBX1 (Homo sapiens) + Cullin-1 (Homo sapiens) (UniProt P62877+Q13616). Briefly: blocks human RBX1-Cullin-1 di-ubiquitin formation (AID 1347404). To be noted: in vitro K48 di-Ub FRET, acceptor:donor ratio, 45 min; at 10 µM; hits give high values.
Sequence of E3 ubiquitin-protein ligase RBX1 (Homo sapiens) + Cullin-1 (Homo sapiens) (P62877 whole entry, looked up): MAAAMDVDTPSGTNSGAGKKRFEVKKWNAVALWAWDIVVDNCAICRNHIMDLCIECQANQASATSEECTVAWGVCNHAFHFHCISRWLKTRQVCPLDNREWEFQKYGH
Sequence of E3 ubiquitin-protein ligase RBX1 (Homo sapiens) + Cullin-1 (Homo sapiens) (Q13616 whole entry, looked up): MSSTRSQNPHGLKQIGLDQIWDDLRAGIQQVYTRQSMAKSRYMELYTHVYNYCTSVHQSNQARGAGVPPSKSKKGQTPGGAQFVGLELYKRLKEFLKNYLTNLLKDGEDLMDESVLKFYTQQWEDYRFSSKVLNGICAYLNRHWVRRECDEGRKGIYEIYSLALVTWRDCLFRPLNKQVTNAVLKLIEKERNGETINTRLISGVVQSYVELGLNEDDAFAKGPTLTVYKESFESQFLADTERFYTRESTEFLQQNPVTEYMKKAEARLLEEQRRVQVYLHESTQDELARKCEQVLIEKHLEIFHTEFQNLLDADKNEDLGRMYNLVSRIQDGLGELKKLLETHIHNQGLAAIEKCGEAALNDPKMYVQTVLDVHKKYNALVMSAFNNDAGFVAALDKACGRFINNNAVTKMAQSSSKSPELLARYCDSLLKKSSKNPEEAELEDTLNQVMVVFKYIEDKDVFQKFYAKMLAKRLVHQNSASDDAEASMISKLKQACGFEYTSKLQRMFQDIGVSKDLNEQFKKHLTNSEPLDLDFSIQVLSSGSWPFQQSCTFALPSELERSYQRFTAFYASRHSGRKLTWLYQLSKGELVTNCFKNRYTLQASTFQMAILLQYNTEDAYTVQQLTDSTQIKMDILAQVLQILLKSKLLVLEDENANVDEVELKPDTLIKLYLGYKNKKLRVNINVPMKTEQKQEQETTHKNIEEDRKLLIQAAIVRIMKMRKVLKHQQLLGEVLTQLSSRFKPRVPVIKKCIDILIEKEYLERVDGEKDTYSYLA
By inhibition is commonly meant the drop in the measured response relative to a control, in per cent. For `CCOC(=O)C1C(C)=NC(=O)NC1c1cn(-c2ccccc2)nc1-c1ccc(Cl)cc1` (configuration not stated), the inhibition is -6.88%.

With `CN(C)CCOCCOC(c1ccccc1)c1ccccc1C(F)(F)F` (configuration not stated), the inhibition is 0.845%.

Turning to `COc1cccc(OC)c1C(=O)Oc1ccc(Br)cc1Br`, the inhibition was 3.84%.

On to `CC1(C)CC(=O)C(=Cc2c[nH]c3ccccc23)C(=O)C1`, for which the inhibition is -0.144%.

With `CCOC(=O)C(C(=O)OCC)c1ccc(OC)cc1[N+](=O)[O-]`, the inhibition was 2.12%.

As for `COCCCNC(=O)c1ccc2c(c1N)C(=O)c1ccccc1C2=O`, the inhibition was 5.03%.

For the compound `Cc1cc(C(=O)O)ccc1NCc1ccccc1`, the inhibition is 15.3%.

For the compound `CCOC(=O)C1=C(C)N=c2s/c(=C\c3cccnc3)c(=O)n2C1c1ccc(OC)c(Br)c1` (configuration not stated), the inhibition is -5.43%.

Take `Cc1ccc(-n2c(C)cc(/C=C3/C(=O)NC(=S)N(c4ccc(Br)cc4)C3=O)c2C)cc1`: the inhibition is -0.744%.

Consider `Cc1ccc(C)c(-n2nnc(C(=O)Nc3ccc(N4CCN(C)CC4)cc3)c2C)c1`, for which the inhibition was 12.2%.

`O=C(OCc1ccccc1)c1cncc(Br)c1`: the inhibition is -7.74%.

Consider `CC1CCN(CC(O)COC2CC3CCC2(C)C3(C)C)CC1` (configuration not stated), for which the inhibition was 0.492%.

For `CCCNC(=O)C1CCN(Cc2ccccc2C)CC1`, the inhibition is 4.05%.

Turning to `c1ccc(-c2oc(-c3ccccc3)c(-c3ccccc3)c2-c2ccccc2)cc1`, the inhibition is -5.11%.

On to `N#CC1=C2c3ccccc3CCC2C(c2ccco2)=NC1=O` (configuration not stated), for which the inhibition is 42% (active).

`COCCCN1C(=O)CC(CC(=O)N2CCN(C)C(c3ccccc3)C2)(c2ccccc2OC)C1=O` (configuration not stated): the inhibition was 9.56%.

As for `O=c1cc(Cl)c2ccccc2o1`, the inhibition is -4.6%.

With `N#Cc1c(-c2ccccc2)c(-c2ccccc2)n[nH]c1=O`, the inhibition is 49.7% (active).

For the compound `COc1cc(C2C3=C(CCCC3=O)OC3=C2C(=O)CCC3)ccc1OCC(=O)Nc1ccccc1`, the inhibition is -1.19%.

As for `CCOc1cc(/C=C2/C(=O)NN(c3ccc(CC)cc3)C2=O)c(Br)c(Br)c1O`, the inhibition was 54.1% (active).

Take `O=C(c1ccco1)N(Cc1cccs1)c1ccc(O)cc1`: the inhibition was -0.924%.

Consider `CN1C(=O)C(C(=NCc2ccccc2)c2nn[nH]n2)C(=O)c2ccccc21` (configuration not stated), for which the inhibition was 2.67%.

In the case of `CC(C)NC(=O)Cc1coc2ccc(C(C)(C)C)cc12`, the inhibition is 5.19%.

On to `Cc1cc(/C=C2/C(=N)N3N=C(c4ccccc4Cl)SC3=NC2=O)c(C)n1-c1ccc(Cl)cc1Cl`, for which the inhibition was 2.61%.

As to `COC(=O)COc1ccc(/C=N/NC(=O)c2ccc(N(Cc3ccccc3Cl)S(C)(=O)=O)cc2)cc1`, the inhibition is -4.5%.

`CCOC(=O)c1cc(N2C(=O)c3cccc4cccc(c34)C2=O)ccc1Cl`: the inhibition was -1.46%.

With `COc1cccc(OC/C=C/CN2CCN(C)CC2)c1`, the inhibition is -3.35%.

In the case of `Cc1cccc(-n2c(C)c(C)n3c4c(=O)n(CCCO)c(=O)n(C)c4nc23)c1`, the inhibition is -0.432%.

With `CC(O)c1cn(C2CCN(c3nc4ccccc4s3)CC2)nn1` (configuration not stated), the inhibition was 4.88%.

As for `COCCNC(=O)C1CCN(c2nc(C)c3cc(C)c(C)cc3n2)CC1`, the inhibition was -4.41%.

`CCCN1C(=O)/C(=C\c2cn(CC(=O)O)c3ccccc23)C(=O)N(c2ccccc2)C1=S`: the inhibition is 48.9% (active).

For `Cc1nc2c(sc3nc4ccccc4nc32)c(=O)[nH]1`, the inhibition was -2.71%.

As for `CC1=NC(=O)C(C#N)=C(C)C1CSCc1ccco1` (configuration not stated), the inhibition was 0.332%.

Regarding `CCOc1ccc(Cl)cc1S(=O)(=O)N1CCCCC1C` (configuration not stated), the inhibition is 3.07%.

Take `CC(C)(C)NS(=O)(=O)c1ccc(NC(=O)C2CCCO2)cc1` (configuration not stated): the inhibition was -1.62%.

For the compound `O=C(O)c1ccc2c(c1)[C@@H]1C=CC[C@@H]1[C@H](c1ccc3c4c(cccc14)CC3)N2`, the inhibition is 99.3% (active).

With `Nc1nc2cccnc2cc1Br`, the inhibition is 1.54%.

In the case of `COc1cccc(CC2(CO)CCN(C(=O)c3cnn(C(C)C)c3)CC2)c1`, the inhibition was 4.94%.

In the case of `COC(=O)Nc1ccc(S(=O)(=O)N2CCn3c4c(c5cc(C)ccc53)CCCC42)cc1` (configuration not stated), the inhibition is -2.9%.

As for `O=C([C@@H]1C[C@H]1c1ccccc1)N1CCOc2ccc(CN3CCN(c4ncccn4)CC3)cc2C1`, the inhibition is -2.65%.

`Brc1ccc(C#Cc2cccs2)cc1`: the inhibition was -4.29%.

On to `CCN1CCN(c2nc(-c3ccc(OC)cc3)cc(=O)[nH]2)CC1`, for which the inhibition was 5.84%.

The values are drawn from PubChem BioAssay AID1347404 (Pan Lab, Icahn School of Medicine at Mount Sinai, 2020).
